In PubChem BioAssay (NCATS):
A number with no mark means an inactive call. Records with an inconclusive call do not appear. Where a call stands in place of a potency, no number is given. Active and inactive are the calls of the source. Unless noted, calls come from the whole dose curve; as a rule, active = well fitted inhibition curve with a large enough effect; inconclusive = small, poorly fitted or top-dose-only effect; inactive = no such curve, though single readings can be large or run the other way.

Experiments:
[1] = target: Cytochrome P450 1A2 (Homo sapiens) (UniProt P05177); experiment: p450-cyp1a2 (AID 410; calls by dose curve; note: potency is the fitted concentration of half-maximal effect); conditions: recombinant CYP1A2, luciferin-ME demethylation, luminescence; series mostly up to 57 µM
Chain of Cytochrome P450 1A2 (Homo sapiens) (P05177 whole entry, looked up): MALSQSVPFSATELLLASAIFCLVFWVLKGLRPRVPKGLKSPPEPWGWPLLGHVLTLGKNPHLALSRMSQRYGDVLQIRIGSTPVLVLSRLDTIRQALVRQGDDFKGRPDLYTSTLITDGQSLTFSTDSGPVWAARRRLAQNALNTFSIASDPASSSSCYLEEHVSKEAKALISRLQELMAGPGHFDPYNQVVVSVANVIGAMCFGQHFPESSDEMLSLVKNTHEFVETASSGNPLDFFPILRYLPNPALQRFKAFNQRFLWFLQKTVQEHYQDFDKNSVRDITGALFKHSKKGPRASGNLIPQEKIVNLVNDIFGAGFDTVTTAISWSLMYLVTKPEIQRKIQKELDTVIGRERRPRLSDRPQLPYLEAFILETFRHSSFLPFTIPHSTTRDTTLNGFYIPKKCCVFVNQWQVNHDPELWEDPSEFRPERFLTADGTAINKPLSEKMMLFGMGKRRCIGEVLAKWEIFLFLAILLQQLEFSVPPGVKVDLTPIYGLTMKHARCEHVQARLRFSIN
Summary of the method: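 Luminescent readout of luciferin formed from Luciferin-ME by human CYP1A2; data normalized against complete inhibition by 57 uM furafylline. Enzyme 20nM, substrate 100uM at Km, 100mM KPO4 buffer, 60 min reaction at room temperature.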

[2] = target: Glucocorticoid receptor (Homo sapiens) (UniProt P04150); experiment: GR-EFC Redistribution (AID 451; calls by dose curve; note: potency is the fitted concentration of half-maximal effect); conditions: CHO-K1 GR-EFC translocation, beta-gal luminescence, 2 h
Chain of Glucocorticoid receptor (Homo sapiens) (P04150 whole entry, looked up, the tested form may be a part): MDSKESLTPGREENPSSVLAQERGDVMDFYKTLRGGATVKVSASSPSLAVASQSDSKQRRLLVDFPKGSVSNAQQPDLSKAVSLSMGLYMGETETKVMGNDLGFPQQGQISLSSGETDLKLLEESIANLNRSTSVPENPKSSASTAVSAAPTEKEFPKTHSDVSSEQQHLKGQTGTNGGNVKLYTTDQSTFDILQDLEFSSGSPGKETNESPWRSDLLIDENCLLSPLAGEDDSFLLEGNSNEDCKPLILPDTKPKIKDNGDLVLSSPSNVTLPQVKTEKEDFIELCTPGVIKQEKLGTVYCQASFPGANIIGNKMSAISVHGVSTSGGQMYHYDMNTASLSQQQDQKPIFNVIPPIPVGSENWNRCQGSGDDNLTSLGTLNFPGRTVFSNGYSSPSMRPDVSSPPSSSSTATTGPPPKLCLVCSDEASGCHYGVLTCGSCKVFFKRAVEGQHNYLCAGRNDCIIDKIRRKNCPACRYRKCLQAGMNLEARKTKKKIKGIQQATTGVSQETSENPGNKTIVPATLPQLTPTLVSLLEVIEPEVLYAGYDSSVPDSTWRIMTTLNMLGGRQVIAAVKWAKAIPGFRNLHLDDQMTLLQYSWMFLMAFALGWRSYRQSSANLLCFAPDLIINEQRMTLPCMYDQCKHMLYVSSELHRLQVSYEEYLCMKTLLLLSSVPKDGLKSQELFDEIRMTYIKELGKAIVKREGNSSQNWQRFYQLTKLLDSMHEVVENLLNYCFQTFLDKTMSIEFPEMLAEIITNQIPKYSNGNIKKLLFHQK
Summary of the method: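 CHO-K1 cells stably expressing nuclear-localized β-gal enzyme acceptor and GR fused C-terminally to the enzyme donor fragment; ligand-driven nuclear translocation restores β-gal by complementation. Compounds titrated up to 46 uM final, 2 h at 37 °C; luminescence read.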

[3] = target: Mitogen-activated protein kinase 10 (Mus musculus) (UniProt Q61831); experiment: JNK3 AlphaScreen Assay (AID 530; active = well fitted curve in either direction with a large enough effect, not every such curve was filed as active;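 note: kinase came from lysate of stimulated human HepG2 cells; signal reports phosphorylation of biotinylated GST-cJun 1-79 at Ser73 with 10 µM ATP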); conditions: JNK3 lysate, c-Jun phosphorylation; series mostly up to 57.1 µM
Summary of the method: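 Inhibitors reduce antibody binding to phosphorylated biotin-cJun, lowering AlphaScreen luminescence. Lysates from HepG2 cells pre-activated by IL-1beta plus TNF-alpha supplied JNK3; compounds were titrated.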

[4] = target: 3',5'-cyclic-AMP phosphodiesterase 4B (Homo sapiens) (UniProt Q07343); experiment: qHTS Assay for Inhibitors of PDE-IV (AID 607; active = well fitted activation curve with a large enough effect in the main read-out, with a control signal flat, not every such curve was filed as active); conditions: HEK293 ACTOne CNG channel cells, membrane potential fluorescence; series mostly up to 22.9 µM
Chain of 3',5'-cyclic-AMP phosphodiesterase 4B (Homo sapiens) (Q07343 whole entry, looked up): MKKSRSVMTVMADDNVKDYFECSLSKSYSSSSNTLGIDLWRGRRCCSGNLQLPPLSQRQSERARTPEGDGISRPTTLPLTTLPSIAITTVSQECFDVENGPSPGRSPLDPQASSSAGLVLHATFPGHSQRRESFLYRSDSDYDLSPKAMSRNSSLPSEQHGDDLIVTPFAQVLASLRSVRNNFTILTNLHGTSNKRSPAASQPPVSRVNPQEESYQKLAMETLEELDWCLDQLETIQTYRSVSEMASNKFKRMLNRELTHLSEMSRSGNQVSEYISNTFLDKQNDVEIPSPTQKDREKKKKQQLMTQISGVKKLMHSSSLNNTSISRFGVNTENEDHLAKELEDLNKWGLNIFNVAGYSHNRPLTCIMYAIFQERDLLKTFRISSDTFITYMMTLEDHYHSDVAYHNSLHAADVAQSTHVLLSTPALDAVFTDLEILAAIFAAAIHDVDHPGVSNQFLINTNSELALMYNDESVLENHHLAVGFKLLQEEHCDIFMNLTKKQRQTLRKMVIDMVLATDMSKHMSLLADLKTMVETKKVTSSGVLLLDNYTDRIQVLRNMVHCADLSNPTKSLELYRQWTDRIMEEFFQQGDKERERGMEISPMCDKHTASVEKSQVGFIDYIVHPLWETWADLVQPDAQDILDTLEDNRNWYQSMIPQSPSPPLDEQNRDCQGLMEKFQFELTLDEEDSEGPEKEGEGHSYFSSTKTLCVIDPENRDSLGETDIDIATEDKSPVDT
Summary of the method: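 ACTOne HEK293 cells carry a modified cAMP-gated CNG channel and express endogenous PDE4; plated 1000 cells/well, compounds up to 22.9 uM final. Membrane-potential dye fluorescence (ex 535/em 590) was read; parental cells received 10 uM forskolin + 100 uM RO 20-1724.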

[5] = target: Cytochrome P450 2C9 (Homo sapiens) (UniProt P11712); experiment: qHTS Assay for Inhibitors and Substrates of Cytochrome P450 2C9 (AID 883); conditions: recombinant CYP2C9, luciferin-H luminescence, 60 min; series mostly up to 57.1 µM; note: nearly all actives have a fitted effect of over 60% in size
Chain of Cytochrome P450 2C9 (Homo sapiens) (P11712 whole entry, looked up): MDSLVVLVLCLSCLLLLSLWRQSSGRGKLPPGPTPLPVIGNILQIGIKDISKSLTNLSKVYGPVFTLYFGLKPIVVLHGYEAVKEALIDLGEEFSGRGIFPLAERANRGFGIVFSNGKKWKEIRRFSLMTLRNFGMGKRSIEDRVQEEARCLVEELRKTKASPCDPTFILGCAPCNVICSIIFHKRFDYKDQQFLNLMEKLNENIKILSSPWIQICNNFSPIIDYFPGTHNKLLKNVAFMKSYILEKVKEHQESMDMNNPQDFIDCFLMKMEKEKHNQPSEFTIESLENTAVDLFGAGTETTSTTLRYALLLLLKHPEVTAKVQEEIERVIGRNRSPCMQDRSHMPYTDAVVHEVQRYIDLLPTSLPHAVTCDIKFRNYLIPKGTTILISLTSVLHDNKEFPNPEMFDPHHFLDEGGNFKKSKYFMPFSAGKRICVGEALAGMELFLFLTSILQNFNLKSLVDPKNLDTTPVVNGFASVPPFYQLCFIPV
Summary of the method: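 CYP2C9 deoxyluciferin hydroxylation, 37C, 60 min with NADPH regeneration; 10nM enzyme, 100uM Luciferin-H (KM). Glo detection reagent stopped reaction; luminescence normalized to sulphaphenazole (57uM) full inhibition.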

[6] = target: Cytochrome P450 2D6 (Homo sapiens) (UniProt P10635); experiment: qHTS Assay for Inhibitors and Substrates of Cytochrome P450 2D6 (AID 891); conditions: recombinant CYP2D6, luciferin-ME EGE luminescence; series mostly up to 57.1 µM;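 note: luciferin methyl ether substrate demethylated by CYP2D6 with NADPH regeneration; nearly all actives have a fitted effect of over 60% in size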
Chain of Cytochrome P450 2D6 (Homo sapiens) (P10635 whole entry, looked up): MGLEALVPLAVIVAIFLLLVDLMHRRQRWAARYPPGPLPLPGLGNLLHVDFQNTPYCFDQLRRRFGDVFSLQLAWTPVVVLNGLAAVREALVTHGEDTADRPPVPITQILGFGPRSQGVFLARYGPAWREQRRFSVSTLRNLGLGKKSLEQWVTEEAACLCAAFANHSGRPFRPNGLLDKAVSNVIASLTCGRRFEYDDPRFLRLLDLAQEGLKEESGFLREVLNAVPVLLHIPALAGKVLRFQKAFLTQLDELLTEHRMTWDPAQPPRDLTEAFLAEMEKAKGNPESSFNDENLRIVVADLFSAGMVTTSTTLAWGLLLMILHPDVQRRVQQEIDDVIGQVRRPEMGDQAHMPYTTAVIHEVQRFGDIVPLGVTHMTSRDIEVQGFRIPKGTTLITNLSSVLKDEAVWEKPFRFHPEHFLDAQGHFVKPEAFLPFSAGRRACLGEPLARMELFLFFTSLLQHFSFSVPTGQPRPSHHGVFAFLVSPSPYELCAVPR
Summary of the method: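 Human CYP2D6 (5 nM) with 30 uM Luciferin-ME EGE (at Km) in 100 mM KPO4, compound preincubated 10 min, then NADPH regeneration system for 60 min at room temperature. Luciferin read by luminescence; normalized to 1.43 uM quinidine.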

[7] = target: Cytochrome P450 2C19 (Homo sapiens) (UniProt P33261); experiment: qHTS Assay for Inhibitors and Substrates of Cytochrome P450 2C19 (AID 899); conditions: recombinant CYP2C19, luciferin-H EGE luminescence; series mostly up to 57.1 µM; note: nearly all actives have a fitted effect of over 60% in size
Chain of Cytochrome P450 2C19 (Homo sapiens) (P33261 whole entry, looked up): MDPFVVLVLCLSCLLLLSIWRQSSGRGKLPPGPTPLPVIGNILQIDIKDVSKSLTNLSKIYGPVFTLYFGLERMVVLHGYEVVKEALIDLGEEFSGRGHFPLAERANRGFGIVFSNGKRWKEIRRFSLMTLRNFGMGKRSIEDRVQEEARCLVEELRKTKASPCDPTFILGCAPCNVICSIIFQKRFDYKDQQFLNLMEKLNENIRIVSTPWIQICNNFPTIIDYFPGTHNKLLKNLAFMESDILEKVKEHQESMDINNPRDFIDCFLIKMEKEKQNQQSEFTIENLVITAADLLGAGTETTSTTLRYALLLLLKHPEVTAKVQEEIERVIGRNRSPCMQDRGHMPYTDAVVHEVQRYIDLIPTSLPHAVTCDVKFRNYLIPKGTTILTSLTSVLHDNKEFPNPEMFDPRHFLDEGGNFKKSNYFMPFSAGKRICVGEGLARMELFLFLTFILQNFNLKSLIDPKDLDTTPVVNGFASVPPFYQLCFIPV
Summary of the method: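 In 50mM KPO4, the reaction held 5nM enzyme and KM-level (10uM) Luciferin-H EGE; it ran 60 min at 37C after NADPH regeneration and a 10 min compound preincubation. Luminescence values were scaled to 57uM ketoconazole as complete inhibition.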

SMILES | Potency [1] | Potency [2] [µM] | Potency [3] | Potency [4] | Potency [5] | Potency [6] | Potency [7]
CC(C)[C@@H](CC(=O)N[C@@H]1CCCC[C@H]1C(=O)N[C@H](CC(=O)N[C@@H](CCC(=O)O)CC(=O)O)Cc1c[nH]c2ccccc12)NC(=O)C[C@H](Cc1c[nH]c2ccccc12)NC(=O)[C@@H]1CCCC[C@H]1N | inactive | > 46 | inactive | inactive | inactive | inactive | inactive
CC(C)[C@@H](CC(=O)N[C@@H]1CCCC[C@H]1C(=O)N[C@H](CC(=O)N[C@@H](CCC(=O)O)CC(=O)O)Cc1ccccc1)NC(=O)C[C@H](CO)NC(=O)[C@@H]1CCCC[C@H]1N | inactive | > 46 | inactive | inactive | – | inactive | –
CC(C)C[C@@H](CC(=O)N[C@H](CC(=O)N[C@@H]1CCCC[C@H]1C(=O)N[C@H](CC(=O)N[C@@H](CCC(=O)O)CC(=O)O)Cc1c[nH]c2ccccc12)C(C)C)NC(=O)[C@@H]1CCCC[C@H]1N | inactive | > 46 | inactive | inactive | inactive | inactive | inactive
CC(C)[C@@H](CC(=O)N[C@@H]1CCNC[C@H]1C(=O)N[C@H](CC(=O)N[C@@H](CCC(=O)O)CC(=O)O)Cc1ccccc1)NC(=O)C[C@H](Cc1c[nH]c2ccccc12)NC(=O)[C@@H]1CNCC[C@H]1N | inactive | > 46 | inactive | inactive | – | inactive | inactive
NCCC[C@@H](CC(=O)N[C@@H]1CCNC[C@H]1C(=O)N[C@H](CC(=O)N[C@@H](CCC(=O)O)CC(=O)O)Cc1ccccc1)NC(=O)C[C@H](Cc1ccccc1)NC(=O)[C@@H]1CNCC[C@H]1N | 31.6 µM (active) | > 46 | inactive | inactive | inactive | inactive | inactive
CC(C)C[C@@H](CC(=O)N[C@@H](CCC(=O)O)CC(=O)O)NC(=O)[C@@H]1CNCC[C@H]1NC(=O)C[C@H](CCCN)NC(=O)C[C@H](CO)NC(=O)[C@@H]1CNCC[C@H]1N | inactive | > 46 | inactive | inactive | – | inactive | –
CC(C)C[C@@H](CC(=O)N[C@H](CC(=O)N[C@@H]1CCNC[C@H]1C(=O)N[C@H](CC(=O)N[C@@H](CCC(=O)O)CC(=O)O)Cc1ccccc1)C(C)C)NC(=O)[C@@H]1CCCC[C@H]1N | inactive | > 46 | inactive | inactive | – | inactive | –
CC(C)C[C@@H](CC(=O)N[C@@H](CCCN)CC(=O)N[C@@H]1CCCC[C@H]1C(=O)N[C@H](CC(=O)N[C@@H](CCC(=O)O)CC(=O)O)Cc1ccccc1)NC(=O)[C@@H]1CCCC[C@H]1N | inactive | > 46 | inactive | inactive | – | inactive | –
CC(C)[C@@H](CC(=O)N[C@@H]1CCCC[C@H]1C(=O)N[C@H](CC(=O)N[C@@H](CCC(=O)O)CC(=O)O)Cc1c[nH]c2ccccc12)NC(=O)C[C@H](Cc1ccccc1)NC(=O)[C@@H]1CCCC[C@H]1N | inactive | > 46 | – | inactive | inactive | inactive | inactive
CC(C)[C@@H](CC(=O)N[C@@H]1CCCC[C@H]1C(=O)N[C@H](CC(=O)N[C@@H](CCC(=O)O)CC(=O)O)Cc1c[nH]c2ccccc12)NC(=O)C[C@H](Cc1ccccc1)NC(=O)[C@@H]1CNCC[C@H]1N | inactive | > 46 | inactive | – | inactive | inactive | inactive
CC(C)C[C@@H](CC(=O)N[C@@H](CCC(=O)O)CC(=O)O)NC(=O)[C@@H]1CCCC[C@H]1NC(=O)C[C@H](CCCN)NC(=O)C[C@H](Cc1ccccc1)NC(=O)[C@@H]1CNCC[C@H]1N | inactive | > 46 | inactive | inactive | – | inactive | inactive
CC(C)C[C@@H](CC(=O)N[C@H](CC(=O)N[C@@H]1CCCC[C@H]1C(=O)N[C@H](CC(=O)N[C@@H](CCC(=O)O)CC(=O)O)Cc1c[nH]c2ccccc12)C(C)C)NC(=O)[C@@H]1CNCC[C@H]1N | inactive | > 46 | – | inactive | inactive | inactive | inactive
CC(C)C[C@@H](CC(=O)N[C@H](CC(=O)N[C@@H]1CCNC[C@H]1C(=O)N[C@H](CC(=O)N[C@@H](CCC(=O)O)CC(=O)O)Cc1c[nH]c2ccccc12)C(C)C)NC(=O)[C@@H]1CNCC[C@H]1N | inactive | > 46 | – | inactive | inactive | inactive | inactive
CC(C)C[C@@H](CC(=O)N[C@@H](CCC(=O)O)CC(=O)O)NC(=O)[C@@H]1CNCC[C@H]1NC(=O)C[C@H](CCCN)NC(=O)C[C@H](Cc1ccccc1)NC(=O)[C@@H]1CCCC[C@H]1N | 25.1 µM (active) | > 46 | inactive | inactive | inactive | inactive | inactive
NCCC[C@@H](CC(=O)N[C@@H]1CCNC[C@H]1C(=O)N[C@H](CC(=O)N[C@@H](CCC(=O)O)CC(=O)O)Cc1c[nH]c2ccccc12)NC(=O)C[C@H](Cc1c[nH]c2ccccc12)NC(=O)[C@@H]1CCCC[C@H]1N | inactive | > 46 | inactive | inactive | inactive | inactive | inactive
CC(C)C[C@@H](CC(=O)N[C@@H](CCC(=O)O)CC(=O)O)NC(=O)[C@@H]1CNCC[C@H]1NC(=O)C[C@H](CCCN)NC(=O)C[C@H](CO)NC(=O)[C@@H]1CCCC[C@H]1N | inactive | > 46 | inactive | inactive | inactive | inactive | inactive
CC(C)C[C@@H](CC(=O)N[C@@H](CCC(=O)O)CC(=O)O)NC(=O)[C@@H]1CCCC[C@H]1NC(=O)C[C@@H](NC(=O)C[C@H](CO)NC(=O)[C@@H]1CCCC[C@H]1N)C(C)C | inactive | > 46 | inactive | inactive | – | inactive | inactive
NCCC[C@@H](CC(=O)N[C@@H]1CCNC[C@H]1C(=O)N[C@H](CC(=O)N[C@@H](CCC(=O)O)CC(=O)O)Cc1ccccc1)NC(=O)C[C@H](Cc1c[nH]c2ccccc12)NC(=O)[C@@H]1CNCC[C@H]1N | inactive | > 46 | inactive | inactive | inactive | inactive | inactive
CC(C)C[C@@H](CC(=O)N[C@@H](CCCN)CC(=O)N[C@@H]1CCCC[C@H]1C(=O)N[C@H](CC(=O)N[C@@H](CCC(=O)O)CC(=O)O)CC(C)C)NC(=O)[C@@H]1CCCC[C@H]1N | inactive | > 46 | – | inactive | inactive | inactive | inactive
CC(C)C[C@@H](CC(=O)N[C@@H](CCC(=O)O)CC(=O)O)NC(=O)[C@@H]1CNCC[C@H]1NC(=O)C[C@@H](NC(=O)C[C@H](Cc1ccccc1)NC(=O)[C@@H]1CNCC[C@H]1N)C(C)C | 31.6 µM (active) | > 46 | inactive | – | inactive | inactive | inactive
CC(C)C[C@@H](CC(=O)N[C@@H](CCC(=O)O)CC(=O)O)NC(=O)[C@@H]1CCCC[C@H]1NC(=O)C[C@@H](NC(=O)C[C@H](Cc1ccccc1)NC(=O)[C@@H]1CCCC[C@H]1N)C(C)C | inactive | > 46 | inactive | inactive | – | inactive | inactive
CC(C)[C@@H](CC(=O)N[C@@H]1CCCC[C@H]1C(=O)N[C@H](CC(=O)N[C@@H](CCC(=O)O)CC(=O)O)Cc1ccccc1)NC(=O)C[C@H](Cc1c[nH]c2ccccc12)NC(=O)[C@@H]1CCCC[C@H]1N | inactive | > 46 | inactive | inactive | – | inactive | inactive
CC(C)C[C@@H](CC(=O)N[C@@H](CCC(=O)O)CC(=O)O)NC(=O)[C@@H]1CCCC[C@H]1NC(=O)C[C@@H](NC(=O)C[C@H](CO)NC(=O)[C@@H]1CNCC[C@H]1N)C(C)C | inactive | > 46 | inactive | – | – | inactive | inactive
NCCC[C@@H](CC(=O)N[C@@H]1CCCC[C@H]1C(=O)N[C@H](CC(=O)N[C@@H](CCC(=O)O)CC(=O)O)Cc1ccccc1)NC(=O)C[C@H](CO)NC(=O)[C@@H]1CNCC[C@H]1N | inactive | > 46 | inactive | – | – | inactive | inactive
CC(C)C[C@@H](CC(=O)N[C@@H](CCC(=O)O)CC(=O)O)NC(=O)[C@@H]1CCCC[C@H]1NC(=O)C[C@H](CCCN)NC(=O)C[C@H](Cc1c[nH]c2ccccc12)NC(=O)[C@@H]1CNCC[C@H]1N | inactive | > 46 | inactive | – | inactive | inactive | inactive
CC(C)C[C@@H](CC(=O)N[C@@H](CCC(=O)O)CC(=O)O)NC(=O)[C@@H]1CNCC[C@H]1NC(=O)C[C@@H](NC(=O)C[C@H](Cc1c[nH]c2ccccc12)NC(=O)[C@@H]1CCCC[C@H]1N)C(C)C | inactive | > 46 | – | inactive | inactive | inactive | inactive
